DT40 TDP1 no CPT: qHTS for Inhibitors of human tyrosyl-DNA phosphodiesterase 1 (TDP1): qHTS in cells in absence of CPT. DT40 Tdp1-/- hTDP1 cells, no CPT, ATP luminescence, 48 h. Potency, µM (series often up to 46.2 µM), without a hit: at the highest dose activity change, negative = growth inhibition, usual class: inhibitors. 420,000 tested, 15% active. AID 686978, 2013; also: potency is read from the fitted curve at half-maximal effect; nearly all actives have a fitted effect of over 55% in size
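Chicken DT40 Tdp1-/- cells complemented with human TDP1, screened without camptothecin (DMSO vehicle only), 400 cells/well. Compounds pin-transferred, cells incubated at 37 °C for at least 48 hr. Growth read as ATP-dependent luminescence (CellTiter-Glo, 30 min at RT).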
HT1080NT lethal: kills 2HG-producing HT-1080-NT fibrosarcoma cells | Potency, µM (top dose mostly 46.1 µM), for inactives: at the highest dose activity, negative = less viability, actives largely listed as cytotoxic | HT-1080-NT fibrosarcoma viability, CellTiter-Glo ATP luminescence, 48 h | AID 686970 | 360,000 tested, 1.6% active;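 also: NT is the 2HG producing partner of a matched IDH1 knockdown line; potency is read from the fitted curve at half-maximal effect; 0% = DMSO-treated cells and -100% = media-only wells without cells; nearly all actives have a fitted effect of over 55% in size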
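Compounds were tested in concentration-response format on HT-1080-NT cells for 48 hours at 37 degrees C. Cell viability came from CellTiter-Glo luminescence; curves were classified by r2, response magnitude and activity.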
HT1080 IDH1KD tx: kills HT-1080 cells with IDH1 knockdown; HT-1080 IDH1 knockdown viability, ATP luminescence, 48 h; Potency, µM (highest dose often 46.1 µM), inactives show at the top dose activity, negative = toxicity, usual class: cytotoxic; 360,000 tested, 2% active;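 also: potency is read from the fitted curve at half-maximal effect; 0% = DMSO wells and -100% = cell-free medium wells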
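Cytotoxicity counter-line: IDH1KD HT-1080, 48 h, CellTiter-Glo. Curves classed by r2, magnitude and activity.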
IL1B secr inh: inflammasome signaling inhibition, IL-1 beta readout. AID 743279. 360,000 tested, 4.7% active. activity change, % at 57.5 µM. THP-1 LPS/ATP IL-1B secretion, AlphaLISA, 16 h; stronger effect = lower value; in the data active = activity change below about -50%; inconclusive = mostly about -30% to -49%
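Secreted IL-1B measured by AlphaLISA bead assay after 16 h compound exposure of THP-1 cells; compounds (final up to 57.5 uM) added 1 h before LPS (250 ng/mL) and ATP (1.25 mM) stimulation; lower signal means less secretion.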
ELG1 DNA repair: inhibitors of ELG1-dependent DNA repair in HEK293T cells. HEK293T ELG1-luciferase reporter, luminescence, 16 h; DNA damage induced by 5-fluorouridine. Potency, µM (highest dose often 46.1 µM), for the others: at the highest dose activity change, negative = inhibition, most hits filed as inhibitors. 330,000 tested, 2.3% active; also: potency is read from the fitted curve at half-maximal effect; nearly all actives have a fitted effect of over 55% in size
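5-Fluorouridine DNA damage + compound/DMSO, 2,000 cells/well, 16 h, 37 °C/5% CO2. ONE-Glo, 30 min RT, luminescence. Readout = decrease in reporter signal.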
TDP1 cell CPT: DT40-hTDP1 cell growth loss with CPT. 420,000 tested, 12% active. chicken DT40 Tdp1-/-;hTDP1 cells + 20 nM CPT, ATP luminescence, 48 h. Potency, µM (doses to about 46.2 µM), without a hit: top-dose activity change, negative = growth inhibition, actives largely listed as inhibitors; also: potency is read from the fitted curve at half-maximal effect; nearly all actives have a fitted effect of over 55% in size
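Chicken DT40 Tdp1-/- cells complemented with human TDP1, 400 cells/well, exposed to compounds plus 20 nM camptothecin for at least 48 h at 37 C; viability read as ATP content by CellTiter-Glo luminescence.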
The depositor's hits bear a star; ? = inconclusive; . = no result given; [ ] = another dose, or the depositor's remark. This is a sample that favours compounds with a hit; in the whole collection about 19% have one here. Unless noted, calls follow the shape of the dose curve; as a rule, active = well fitted curve in the direction sought with a large enough effect; inconclusive = small, poorly fitted or top-dose-only effect, or another doubt; inactive = no such curve, though single readings can be large; an effect the other way counts as inactive or inconclusive. Unless noted, % is scaled to controls: 0 for no effect and ±100 for the full control effect.

SMILES	DT40 TDP1 no CPT	HT1080NT lethal	HT1080 IDH1KD tx	IL1B secr inh	ELG1 DNA repair	TDP1 cell CPT
CN1CCc2c(sc3c2C(=O)NC(c2cn(Cc4ccccc4)c4ccccc24)N3)C1 (stereo unspecified)	23µM*	-1%	-17%	?	?	21µM*
O=C(NCc1cccnc1)c1c[nH]c2cc3c(cc2c1=O)OCCO3	5.8µM*	-15%	?	-24	-10%	10µM*
c1ccc(-c2nc3c(ccc4ccccc43)[nH]2)nc1	23µM*	-10%	-13%	-11	?	?
Cc1cc(Cl)c2oc(C(=O)N3CCN(c4cnccn4)CC3)c(C)c2c1	?	-10%	-28%	-21	.	?
Cc1ccc(S(=O)(=O)NCCn2nc(C)nc2C)cc1	2%	7%	0%	-5	-3%	16%
COCCN1C(=O)/C(=C/c2ccc(Oc3ccc([N+](=O)[O-])cn3)c(OC)c2)SC1=Nc1ccccc1	?	4%	30%	?	2.6µM*	0%
CCC1Oc2ccc(C)cc2N(CC(=O)N(Cc2cccnc2)Cc2cccc(F)c2)C1=O (stereo unspecified)	?	-14%	-10%	-12	?	18µM*
CCOC(=O)[C@]12CCCC=C1N(Cc1ccc3c(c1)OCO3)C(=O)[C@H](CC(=O)N1CCCC1)C2	21µM*	1%	0%	18	.	?
COc1ccc(N2CC(NC(=O)/C=C\c3ccccc3)CC2=O)cc1 (stereo unspecified)	-10%	.	.	.	.	-2%
CC(=O)c1sc(=S)n(-c2ccccc2)c1C	-13%	1%	-9%	5	-6%	-14%
CN1COc2ccc3ccccc3c2C1	-14%	16%	10%	9	4%	-16%
OC1CCN(Cc2cccc(Oc3ccccc3)c2)CC1	?	-3%	-19%	0	4%	23µM*
CN1CCN(c2ncc3ncc(=O)n(C4CC4)c3n2)CC1	-10%	.	.	.	.	-10%
O=c1[nH]c(O)c(/C=C2\C=Nc3ccccc32)[nH]1	16%	4%	1%	16	?	7%
O=C(O)COc1ccccc1C(Nc1cccnc1)c1cc(Cl)c2cccnc2c1O (stereo unspecified)	10%	-5%	-20%	30	1%	6%
CCOc1cc(C=C(C#N)C#N)ccc1Oc1ccc([N+](=O)[O-])cn1	13µM*	0%	-3%	-29	8%	18µM*
COc1ccccc1N1CCN(Cc2cc(Br)c(O)c3ncccc23)CC1	9.2µM*	?	?	70	?	6.5µM*
CC1CCN(CCNC(=O)C2CCCN(S(=O)(=O)c3cccc4nsnc34)C2)CC1 (stereo unspecified)	1%	5%	-3%	3	12%	11%
COc1ccc(-n2cc(CNC3CCN(C)CC3)c(-c3cccc(F)c3)n2)cc1	15µM*	21µM*	21µM*	-63*	0%	15µM*
O=C(Nc1ccc(F)cc1)c1cccc2c1C(=O)N(CC1CCCO1)C2 (stereo unspecified)	-30%	9%	21%	-4	-6%	-10%
c1cc(Nc2ncnc3sccc23)cc(-c2nnc3n2CCCCC3)c1	?	-1%	-10%	4	23µM*	21µM*
CCOc1ccc(OCC)c(-c2c(=O)n(OCc3ccccc3Br)c3ccccc3[n+]2[O-])c1	8.9µM*	-1%	-24%	-28	?	10µM*
CCn1c(SCC(=O)c2ccc(C)cc2)nnc1-c1ccncc1	-12%	20%	2%	3	-4%	-15%
COc1cc(CN2C(=O)C(Cc3ccccc3)ON=C2c2ncccc2C)cc(OC)c1 (stereo unspecified)	?	0%	1%	25	.	?
C#CCCC(=O)c1ccccc1/C=[N+](\[O-])c1ccccc1	?	0%	1%	16	15%	?
SMILES	DT40 TDP1 no CPT	HT1080NT lethal	HT1080 IDH1KD tx	IL1B secr inh	ELG1 DNA repair	TDP1 cell CPT
CCCCCC(=O)N1C[C@@H](n2cc(C3CC3)nn2)[C@H](O)C[C@@H]1c1ccc(Cl)cc1	21µM*	-12%	-17%	23	.	16µM*
Cc1ccccc1C(=O)N1CCC(C(=O)Nc2ccc(S(=O)(=O)N3C(C)CCCC3C)cc2)CC1 (stereo unspecified)	10µM*	-1%[9.24 µM]	?	?	.	12µM*
O=C(NCc1cccc(Cl)c1)c1ccc(-n2cncn2)c2ccoc12	?	1%	-3%	-28	.	16µM*
COc1ccc(OCC(=O)OCC(=O)Nc2ccc3[nH]c(=O)[nH]c3c2)cc1	9%	9%	9%	3	?	-4%
COc1cccc(OC)c1C(=O)Nc1ccc(C)cc1C(=O)c1ccccc1	?	-11%	-15%	?	16µM*	?
CC(C)C[C@H]1CN(CCCC[C@H]2CNC(=O)C(=O)N2CCc2ccccc2)C(=O)C(=O)N1Cc1ccccc1	?	1%	1%	-18	.	-22%
CC(/C=C/c1ccc(O)cc1)=NNc1ccccc1	?	?	?	-16	.	?
CC1(C)S[C@@H]2[C@H](NC(=O)C(c3ccccc3)S(=O)(=O)O)C(=O)N2[C@H]1C(=O)O (stereo partly specified)	1%	.	.	.	.	-5%
CC1(C)CC(=O)C=C(c2ccc(-c3ccccc3)cc2)C1=O	26µM*	-7%	-13%	-7	.	?
COc1cccc(N2CC(NS(=O)(=O)c3ccc4ccccc4c3)CC2=O)c1 (stereo unspecified)	29µM*	-7%	-11%	-26	-3%	-15%
CCOC(=O)C1CCN(c2nc(-c3ccc(C)cc3)nc3ccccc23)CC1	-29%	-11%	-23%	0	?	2%
CCCCN(CC(=O)NCc1ccc(Cl)cc1)S(=O)(=O)c1ccc2c(c1)OCCO2	23µM*	7%	3%	-7	0%	?
COC(=O)C1=C(C)N(CC2CC2)C(=NCc2cccc(C(F)(F)F)c2)N[C@H]1c1ccccc1	12µM*	-19%	-7%	-58*	5%	10µM*
CCOC(=O)c1c(C)[nH]c(CCC(=O)NCc2ccc(N(C)C)cc2)c1C	18µM*	.	.	.	.	?
Cc1cc(Cl)ccc1OCC(=O)N(Cc1ccco1)C1CCS(=O)(=O)C1 (stereo unspecified)	?	-1%	0%	-5	16%	-12%
COc1ccc(C(=O)O/N=C2\C(=O)N(C)c3ccccc32)cc1	5.8µM*	0%	7%	2	.	7.3µM*
COc1ccc(OCC(=O)Nc2c(C(=O)N3CCN(c4ccccc4)CC3)oc3ccccc23)cc1	-10%	.	.	.	.	?
COC(=O)[C@@]1(C(C)C)N=C(c2cc(OC)c(OC)c(OC)c2)[C@]2(O1)C(=O)N(Cc1ccc(OC)cc1)c1ccc(Br)cc12	1%	25%	5%	0	.	6%

Screening data (PubChem)
